# Test results published in paper PMC12136788.
# Whole data set: some 24,000 sequences, median “enrichment r” near 0.99, cut for the highest 2% near 3.7. Many of the other results were omitted from the sample, so the highest values are more common in it than they were.
# T1: UNK ZnF1-3 (human, UniProt Q9C0B0 31-174)
# T1 sequence: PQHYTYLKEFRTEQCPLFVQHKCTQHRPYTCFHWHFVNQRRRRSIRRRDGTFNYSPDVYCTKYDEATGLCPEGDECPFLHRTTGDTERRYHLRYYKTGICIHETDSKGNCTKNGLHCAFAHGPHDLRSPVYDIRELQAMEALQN
# B1: chr12:73045124:73045125:+_ENSMUSG00000034574_ENSMUST00000085299|mus_mus|FALSE|FALSE (ssRNA)
# RNA: GGGAGUUCUACAGUCCGACGAUCGCCUUGAGAGUUGUUCAUUAGUGCCUUUAUACAGCCAAUGAGGGAGGUGUGUAUCCGAGACUCAGAGGUCUCAUAGUCCAUGGUCUUCAGAAAGUUGAGAAUACAUGACAGGCCAUCCAACAACAGAGGAUUGAGCAUCA
# B2: chr16:57473197:57473198:-_ENSG00000005194_ENST00000569370|hu_hu|motif|central (ssRNA)
# RNA: GGGAGUUCUACAGUCCGACGAUCGAUCCGGGCGAUUUCAGCCAAAAUCUCAGCACUGUGCAGAGUGGUGCUUCCUGGGACGGAACCUGACAAAAUAAUGUCAAAGCUGGAUUCUUUGUGGGCAGAUUGCAACAGCUGCUUGAUCAACAGAGGAUUGAGCAUCA
# B3: chrX:114877694:114877695:+_ENSG00000102024_ENST00000355899|hu_hu|FALSE|FALSE (ssRNA)
# RNA: GGGAGUUCUACAGUCCGACGAUCGUUGAGUUUGGGGUUUCCACUGACAACAUCAGCAGGGGUAACAAACUGUCUGCAACCUAAUUUAUCUGCUUGUUGAAGCAUACUCUCAGCUCUCUUCAAAUCAUCUGUUUCAUUGAAACCCAACAGAGGAUUGAGCAUCA
# B4: 31603315_31603435_826_3pUTR_ENSMUSG00000024261_ENSMUST00000025110|mouse|control|control (ssRNA)
# RNA: GGGAGUUCUACAGUCCGACGAUCUUCCUGAGCACUCUGGUCUUCACUCUGUGCUUCUUCUCUGGUAAGAUUGUCAUUUUGAUGUACGGGUCAGAGGUCAUGGAUUGCUCGUCCAUGGCUGGUAAGCCCUGGGCUUCCUUGAUGCAACAGAGGAUUGAGCAUCA
# B5: 171883182_171886102_1035_3pUTR_ENSMUSG00000026675_ENSMUST00000027989|mouse|control|control (ssRNA)
# RNA: GGGAGUUCUACAGUCCGACGAUCUUCUGAACGGUGGUCCUGACACGCUUUUCCAGCUCCAGUAAGACCUCAUAGAAUUUUUCAGCAGUGUCUUCAUCUAUGUCCAUCUUUUGGCCCGUGACGUAAUUAGUCCCAAAUCCCGAGCAACAGAGGAUUGAGCAUCA
# B6: 82050892_82051012_2182_ncRNA_ENSMUSG00000021134_ENSMUST00000153056|mouse|control|control (ssRNA)
# RNA: GGGAGUUCUACAGUCCGACGAUCUUGUUUUGUUUUUUAAAAAAAGGCCCCCAGGGCAAGUUAUUUACAGUUUAAUUGCCACUGUCAACUGAUCUGGACCUGGACCGGGAUCGGGACCUCUGGCGAUCCACAGAUGCUGGAGAUCAACAGAGGAUUGAGCAUCA
# Target: T1, UNK ZnF1-3
# Assay: nsRBNS (natural sequence RNA bind-n-seq); RBNS binding buffer (assumed for nsRBNS): 25 mM Tris pH 7.5, 150 mM KCl, 3 mM MgCl2, 0.01% Triton X-100, 500 ug/ml BSA, 20 U/ml SUPERase-In, 4 C; UNK is unkempt and MSI1 is Musashi-1; names of the RNAs are library labels; protein concentration not given here; high values mean tight binding
row,Binder,binding signal [enrichment R]
1,B1,0.851
2,B2,1.32
3,B3,0.755
4,B4,0.411
5,B5,0.753
6,B6,1.31
